For 9 molecules, growth results are on record in PubChem BioAssay (NCI).

Test systems include HOP-62 NSCLC; NCI-H460 lung; A549/ATCC NSCLC; 786-0 renal; DU-145 prostate; RXF 393 renal; SF-295 CNS; UACC-257 melanoma; M14 melanoma; SNB-19 CNS; SK-MEL-2 melanoma; A498 renal; HL-60(TB) leukemia; RPMI-8226 leukemia; OVCAR-5 ovarian; OVCAR-4 ovarian; T-47D breast; MALME-3M melanoma; UO-31 renal; HCC-2998 colon.
Experiment in all cases: NCI-60 one-dose screen, 48 h (100 = growth as untreated, 0 = no growth, -100 = all killed)
Holding throughout (details): 10 µM unless noted

About 83,000 compounds went through this panel and 20% of them were active in at least one assay; those are over-represented in the sample as a whole.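 48-hour exposure, single concentration, 96-well plates; percent growth endpoint where 0 means no net growth. Active: below 10.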 Values without a mark were called inactive. The source made the active and inactive calls.

In the case of `Cc1cccc(N=C2c3cc([N+](=O)[O-])ccc3-c3c2cc([N+](=O)[O-])cc3[N+](=O)[O-])c1`, the growth in the experiment on HOP-62 NSCLC is 61.7%; in the experiment with NCI-H460 lung it was 33.5%; with A549/ATCC NSCLC it was 72.1%; with 786-0 renal, 60%; in the experiment on DU-145 prostate it was 88%; with RXF 393 renal it was 72.2%. Further, the growth in the experiment with SF-295 CNS is 97.8%; with UACC-257 melanoma, 90.8%; in the experiment with M14 melanoma, 69.4%; in the experiment on SNB-19 CNS, 82.5%; with SK-MEL-2 melanoma, 12.1%; with A498 renal, 74.5%. Further, the growth is 46.7% in the experiment on HL-60(TB) leukemia; -8.81% (active) in the experiment with RPMI-8226 leukemia; 99.4% with OVCAR-5 ovarian; 71.3% in the experiment on OVCAR-4 ovarian; -25.1% (active) with T-47D breast.
As to `NC(=O)SCC(=O)Nc1ccc([As](=O)(O)O)cc1`, the growth in the experiment on HOP-62 NSCLC is 136%; in the experiment on NCI-H460 lung, 101%; in the experiment with A549/ATCC NSCLC it was 85.9%; with 786-0 renal, 82.8%; in the experiment on DU-145 prostate, 101%; in the experiment on MALME-3M melanoma, 122%. The growth was 95.7% in the experiment with RXF 393 renal; 111% in the experiment on SF-295 CNS; 74.1% in the experiment on UACC-257 melanoma; 89.7% in the experiment with M14 melanoma; 92.8% in the experiment with SNB-19 CNS; 73.3% in the experiment with SK-MEL-2 melanoma. Further, the growth was 93.8% in the experiment on UO-31 renal; 113% in the experiment on A498 renal; 56.9% with HL-60(TB) leukemia; 84% in the experiment on RPMI-8226 leukemia; 125% with OVCAR-5 ovarian; 99.8% in the experiment with OVCAR-4 ovarian. The growth in the experiment on T-47D breast was 112%; in the experiment with HCC-2998 colon, 82%.
On to `Nc1c(Br)cc([N+](=O)[O-])cc1[N+](=O)[O-]`, for which the growth with HOP-62 NSCLC is 117%; in the experiment with NCI-H460 lung, 103%; in the experiment with A549/ATCC NSCLC, 92.3%; in the experiment on 786-0 renal it was 105%; in the experiment on DU-145 prostate it was 101%; with RXF 393 renal, 106%. For the same molecule, the growth is 105% with SF-295 CNS; 100% in the experiment with UACC-257 melanoma; 102% with SNB-19 CNS; 138% with SK-MEL-2 melanoma; 92.8% in the experiment on A498 renal; 67.8% in the experiment on HL-60(TB) leukemia. The growth in the experiment with RPMI-8226 leukemia is 105%; in the experiment on OVCAR-5 ovarian it was 106%; in the experiment on OVCAR-4 ovarian it was 107%; in the experiment with T-47D breast it was 107%; in the experiment on HCC-2998 colon it was 102%.
Regarding `CCC(CC)(c1ccccc1)C(OC(N)=O)c1ccccc1` (stereo not drawn), the growth in the experiment on HOP-62 NSCLC is 84.7%; with NCI-H460 lung it was 90.1%; in the experiment with A549/ATCC NSCLC, 76%; in the experiment on 786-0 renal, 82.9%; in the experiment with DU-145 prostate it was 98.4%; with SF-295 CNS, 71.9%. Further, the growth is 85.8% with UACC-257 melanoma; 83.6% in the experiment with M14 melanoma; 88.1% in the experiment on SNB-19 CNS; 79.2% with SK-MEL-2 melanoma; 71.4% in the experiment with UO-31 renal; 79.2% in the experiment with A498 renal. Besides, the growth with HL-60(TB) leukemia was 96.1%; in the experiment with RPMI-8226 leukemia it was 79.7%; with OVCAR-5 ovarian it was 111%; in the experiment with OVCAR-4 ovarian, 83.7%; in the experiment on T-47D breast it was 82.2%.
As to `C=CCC1(CC)C(=O)NC(=S)NC1=O`, the growth in the experiment on HOP-62 NSCLC is 97.9%; with NCI-H460 lung, 111%; in the experiment with A549/ATCC NSCLC it was 102%; with 786-0 renal it was 108%; in the experiment with DU-145 prostate it was 103%; in the experiment with MALME-3M melanoma it was 108%. In addition, the growth is 110% in the experiment on RXF 393 renal; 108% with SF-295 CNS; 105% in the experiment on UACC-257 melanoma; 115% in the experiment with M14 melanoma; 97.1% in the experiment on SNB-19 CNS; 99.3% with SK-MEL-2 melanoma. The growth in the experiment on UO-31 renal is 83.7%; in the experiment with A498 renal, 110%; in the experiment on HL-60(TB) leukemia it was 75.4%; in the experiment on RPMI-8226 leukemia it was 103%; in the experiment with OVCAR-5 ovarian, 101%; with OVCAR-4 ovarian it was 110%. Also, the growth is 100% with T-47D breast and 96.5% in the experiment on HCC-2998 colon.
`COc1ccc(OC)c(/C=C(/C)[N+](=O)[O-])c1`: the growth is 38.9% with HOP-62 NSCLC; 33.1% with NCI-H460 lung; 75.8% in the experiment on A549/ATCC NSCLC; 90.9% in the experiment on 786-0 renal; 6.46% (active) in the experiment with DU-145 prostate; -18.5% (active) with RXF 393 renal. In addition, the growth was 110% in the experiment with SF-295 CNS; 0.553% (active) in the experiment with UACC-257 melanoma; 47% with M14 melanoma; 97.6% in the experiment with SNB-19 CNS; 56.4% in the experiment on SK-MEL-2 melanoma; -46.3% (active) in the experiment on UO-31 renal. Also, the growth with A498 renal was 110%; in the experiment with HL-60(TB) leukemia, 62.3%; in the experiment with RPMI-8226 leukemia, -21.9% (active); in the experiment with OVCAR-5 ovarian, 108%; with OVCAR-4 ovarian, 64.4%; in the experiment with T-47D breast it was 19.9%. The growth in the experiment on HCC-2998 colon is 106%.
For the molecule `S=P(Nc1ccccc1)(Nc1ccccc1)c1ccccc1`, the growth in the experiment on HOP-62 NSCLC is 90.7%; in the experiment on NCI-H460 lung, 103%; in the experiment with A549/ATCC NSCLC it was 91.8%; with 786-0 renal, 94.6%; in the experiment on DU-145 prostate, 122%; in the experiment on MALME-3M melanoma it was 142%. Besides, the growth with RXF 393 renal was 98.5%; with SF-295 CNS, 102%; with UACC-257 melanoma, 102%; in the experiment on M14 melanoma it was 97.7%; in the experiment on SNB-19 CNS it was 85.3%; in the experiment on SK-MEL-2 melanoma, 105%. Further, the growth is 87.7% in the experiment on UO-31 renal; 70.6% with A498 renal; 82.5% in the experiment with RPMI-8226 leukemia; 99.6% in the experiment with OVCAR-5 ovarian; 104% in the experiment with OVCAR-4 ovarian; 87.5% in the experiment on T-47D breast. In the experiment on HCC-2998 colon, the growth is 93.6%.
Turning to `CC1COC(=O)C1` (stereo not drawn), the growth was 99.6% with HOP-62 NSCLC; 102% in the experiment with NCI-H460 lung; 101% in the experiment on A549/ATCC NSCLC; 95.1% with 786-0 renal; 104% in the experiment with DU-145 prostate; 98.2% with MALME-3M melanoma. The growth in the experiment with RXF 393 renal is 103%; with SF-295 CNS it was 99.8%; with UACC-257 melanoma, 104%; in the experiment with M14 melanoma, 102%; in the experiment with SNB-19 CNS, 105%; in the experiment on SK-MEL-2 melanoma, 99.3%. Further, the growth is 90.4% in the experiment with UO-31 renal; 89.2% with A498 renal; 105% with HL-60(TB) leukemia; 110% in the experiment on RPMI-8226 leukemia; 102% in the experiment with OVCAR-5 ovarian; 109% in the experiment with OVCAR-4 ovarian. For the same molecule, the growth in the experiment on T-47D breast was 95.5%; in the experiment with HCC-2998 colon it was 98.6%.
With `O=CN1N=C(c2ccccc2)CC1c1sc(N(CCCl)CCCl)nc1Cl` (stereo not drawn), the growth in the experiment on HOP-62 NSCLC is 86.9%; in the experiment with NCI-H460 lung it was 106%; in the experiment on A549/ATCC NSCLC, 88.4%; in the experiment with 786-0 renal, 104%; in the experiment with DU-145 prostate it was 111%; with MALME-3M melanoma, 111%. Moreover, the growth with RXF 393 renal was 108%; in the experiment on SF-295 CNS it was 94.8%; in the experiment with UACC-257 melanoma, 97.4%; in the experiment with M14 melanoma, 103%; in the experiment with SNB-19 CNS, 90.9%; in the experiment with SK-MEL-2 melanoma it was 77.2%. The growth was 71.7% in the experiment with UO-31 renal; 123% in the experiment with A498 renal; 94% with HL-60(TB) leukemia; 90.6% in the experiment with OVCAR-5 ovarian; 96.2% in the experiment on OVCAR-4 ovarian; 83% with T-47D breast. Further, in the experiment on HCC-2998 colon, the growth is 103%.
